This passage reports Potency results from PubChem BioAssay (NCATS).

Inconclusive results are not listed. The source made the active and inactive calls. Calls follow the shape of the dose curve; as a rule, active = well fitted inhibition curve with a large enough effect; inconclusive = small, poorly fitted or top-dose-only effect; inactive = flat fitted curve, though single readings scatter.

What all share (assay): qHTS profiling for inhibitors of Plasmodium falciparum proliferation (AID 504749); also: nearly all actives have a fitted effect of over 60% in size
Common to all, as to conditions: P. falciparum in erythrocytes, SYBR Green DNA, 72 h; series mostly up to 28.7 µM
In general terms: qHTS replaces the single test concentration by a dilution series.

One experiment has as its system CP269. In short, it runs like this: (§1)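 P. falciparum-infected erythrocytes (0.3% parasitemia, 2.5% hematocrit) incubated with compound 72 h at 37 C, 5% CO2. Parasite DNA detected by SYBR Green after lysis, overnight at room temperature; normalised to 0.29 uM artemisinin and DMSO.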
For a further experiment, the system named is CP286. In short, it runs like this:
as §1

The subject of the next experiment is CP291. An outline of the steps:
as §1

The next experiment relates to CP297. An outline of the steps: as §1
The test system of another experiment is CP305. An outline of the steps:
as §1

A further experiment concerns CP315. An outline of the steps:
as §1

In a further experiment the test system is CP325. An outline of the steps: as §1
The subject of a further experiment is CP329. An outline of the steps:
as §1

The next experiment has as its system CP335. An outline of the steps:
as §1

A further experiment deals with DFO2036. In short, it runs like this:
as §1

The subject of a further experiment is DIV14. In short, it runs like this:
as §1

The test system of another experiment is DIV17. An outline of the steps:
as §1

For another experiment, the system named is DIV30. In short, it runs like this: as §1
In the next experiment the test system is Dd2. An outline of the steps:
as §1

The next experiment deals with ECU. An outline of the steps: as §1
For another experiment, the system named is FAB9. In short, it runs like this: as §1
A further experiment has as its system GB4. In short, it runs like this:
as §1

A further experiment relates to HB3. An outline of the steps: as §1
The test system of a further experiment is ICS. In short, it runs like this:
as §1

For another experiment, the system named is JCK. An outline of the steps: as §1
Potency is read from the fitted curve at half-maximal effect.

For the molecule `CC1(C)S[C@@H]2[C@H](NC(=O)[C@@H](NC(=O)N3CCNC3=O)c3ccccc3)C(=O)N2[C@H]1C(=O)O`, the Potency result in the experiment with CP269, in the experiment with CP286, with CP291, in the experiment with CP297, with CP305 and in the experiment with CP315 was “inactive” each time. For the same molecule, the Potency entry in the experiment on CP325, in the experiment with CP329, with CP335, with DFO2036, in the experiment on DIV14 and with DIV17 was “inactive” throughout. Further, the Potency entry in the experiment on DIV30, in the experiment on Dd2, in the experiment on ECU, with FAB9, with GB4 and in the experiment with HB3 was “inactive” in each case. In addition, the Potency entry in the experiment with ICS and in the experiment on JCK was “inactive” each time.
On to `CC(NNC(=O)c1ccccc1)c1ccccc1` (stereo not given), for which the Potency entry in the experiment on CP269, in the experiment with CP286, in the experiment on CP291, in the experiment with CP297, in the experiment with CP305 and with CP315 was “inactive” each time. Also, the Potency entry in the experiment with CP325, with CP329, in the experiment with CP335, in the experiment on DFO2036, in the experiment on DIV14 and in the experiment with DIV17 was “inactive” each time. The Potency result in the experiment on DIV30, in the experiment with Dd2, in the experiment on ECU, in the experiment on FAB9, in the experiment on GB4 and in the experiment on HB3 was “inactive” in each case. The Potency entry in the experiment on ICS and in the experiment on JCK was “inactive” each time.
For the molecule `CCCC(=O)O[C@]1(C(=O)CCl)[C@H](C)C[C@@H]2[C@H]3CCC4=CC(=O)C=C[C@]4(C)[C@@]3(F)C(=O)C[C@@]21C`, the Potency in the experiment with CP269 was 4260 nM (active); in the experiment on CP286, 2820 nM (active); with CP291 it was 4260 nM (active); in the experiment on CP297, 1900 nM (active); in the experiment with CP305, 4260 nM (active); with CP315, 3790 nM (active). In addition, the Potency is 4260 nM (active) in the experiment on CP325; 1900 nM (active) in the experiment on CP329; 1510 nM (active) in the experiment with CP335; 891 nM (active) in the experiment on DFO2036; 6010 nM (active) in the experiment with DIV14; 6750 nM (active) with DIV17. In addition, the Potency with DIV30 was 4260 nM (active); in the experiment with Dd2, 3160 nM (active); in the experiment on ECU, 2510 nM (active); with FAB9 it was 7940 nM (active); in the experiment on GB4, 2390 nM (active); in the experiment on HB3, 2820 nM (active). Further, the Potency was 3550 nM (active) in the experiment on ICS and 10000 nM (active) with JCK.
`Nc1ncnc2c1ncn2[C@@H]1O[C@H](COP(=O)(O)OP(=O)(O)OP(=O)(O)O)[C@@H](O)[C@H]1O`: the Potency entry with CP269, in the experiment with CP286, in the experiment with CP291, with CP297, in the experiment with CP305 and in the experiment on CP315 was “inactive” throughout. Also, the Potency entry in the experiment with CP325, in the experiment with CP329, with CP335, in the experiment with DFO2036, in the experiment on DIV14 and in the experiment with DIV17 was “inactive” throughout. Moreover, the Potency result in the experiment with DIV30, in the experiment with Dd2, in the experiment on ECU, in the experiment on FAB9, in the experiment on GB4 and with HB3 was “inactive” throughout. The Potency entry with ICS and in the experiment with JCK was “inactive” each time.
In the case of `CCN(CC)Cc1cc(Nc2ccnc3cc(Cl)ccc23)ccc1O`, the Potency with CP269 is 45.5 nM (active); in the experiment with CP286, 31.6 nM (active); in the experiment with CP291, 45.5 nM (active); in the experiment on CP297, 90.7 nM (active); with CP305, 40.5 nM (active); in the experiment with CP315 it was 287 nM (active). For the same molecule, the Potency with CP325 is 57.3 nM (active); in the experiment on CP329, 90.7 nM (active); in the experiment on CP335 it was 40.5 nM (active); with DFO2036, 56.2 nM (active); with DIV14 it was 80.9 nM (active); in the experiment with DIV17, 114 nM (active). Besides, the Potency in the experiment on DIV30 was 181 nM (active); in the experiment on Dd2 it was 56.2 nM (active); with ECU it was 31.6 nM (active); in the experiment with FAB9, 39.8 nM (active); in the experiment on GB4, 40.5 nM (active); in the experiment on HB3, 35.5 nM (active). The figures for the Potency in the experiment on ICS and in the experiment with JCK were 39.8 nM (active) and 89.1 nM (active), respectively.
Regarding `O=CCCCC=O`, the Potency entry with CP269, with CP286, in the experiment with CP291, in the experiment with CP297, in the experiment with CP305 and in the experiment on CP315 was “inactive” throughout. Moreover, the Potency result in the experiment on CP325, in the experiment with CP329, in the experiment on DFO2036, in the experiment on DIV14, with Dd2 and in the experiment with ECU was “inactive” each time. Moreover, the Potency result with FAB9 and with JCK was “inactive” each time. Further, in the experiment on ICS, the Potency is 7080 nM (active).
For `CO[C@H]1C[C@@H]2CC[C@@H](C)[C@@](O)(O2)C(=O)C(=O)N2CCCC[C@H]2C(=O)O[C@H]([C@H](C)C[C@@H]2CC[C@@H](OCCO)[C@H](OC)C2)CC(=O)[C@H](C)/C=C(\C)[C@@H](O)[C@@H](OC)C(=O)[C@H](C)C[C@H](C)/C=C/C=C/C=C/1C`, the Potency in the experiment with CP269 was 4260 nM (active); in the experiment with CP286, 3160 nM (active); in the experiment with CP291, 4260 nM (active); in the experiment with CP297, 3790 nM (active); with CP305, 4780 nM (active); with CP315 it was 4260 nM (active). Further, the Potency with CP325 was 4780 nM (active); with CP329, 4780 nM (active); with CP335, 1510 nM (active); in the experiment with DFO2036, 1410 nM (active); in the experiment on DIV14, 1690 nM (active); with DIV17 it was 1690 nM (active). The Potency in the experiment with DIV30 is 1510 nM (active); in the experiment with Dd2, 891 nM (active); with ECU, 1780 nM (active); with GB4 it was 1690 nM (active); in the experiment with HB3, 2000 nM (active); with ICS, 501 nM (active). Also, in the experiment on JCK, the Potency was 10000 nM (active).
As to `Oc1cc(O)c2c(c1)OC(c1ccc(O)c(O)c1)C(O)C2` (stereo not given), the Potency entry in the experiment with CP269, with CP286, in the experiment on CP291, in the experiment with CP297, in the experiment on CP305 and with CP315 was “inactive” each time. Also, the Potency entry in the experiment on CP325, in the experiment on CP329, in the experiment with DFO2036, in the experiment with DIV14, with DIV17 and in the experiment with DIV30 was “inactive” throughout. Besides, the Potency result in the experiment on Dd2, in the experiment on FAB9, in the experiment with HB3, with ICS and in the experiment on JCK was “inactive” in each case.
Consider `CCC(=O)NCCC1CCc2ccc3c(c21)CCO3` (stereo not given), for which the Potency entry with CP269, with CP286, in the experiment with CP291, in the experiment on CP297, in the experiment with CP305 and in the experiment on CP315 was “inactive” in each case. Moreover, the Potency entry in the experiment on CP325, with CP329, with CP335, in the experiment on DFO2036, with DIV14 and in the experiment with DIV17 was “inactive” each time. Besides, the Potency result in the experiment on DIV30, in the experiment on Dd2, with ECU, in the experiment on FAB9, with GB4 and in the experiment on HB3 was “inactive” throughout. The Potency result with ICS and in the experiment on JCK was “inactive” throughout.
As to `CC(=O)Oc1c(C)cc(OCC(O)CNC(C)C)c(C)c1C` (stereo not given), the Potency entry in the experiment with CP269, in the experiment with CP286, in the experiment on CP291, in the experiment on CP297, in the experiment with CP305 and in the experiment with CP315 was “inactive” each time. The Potency entry in the experiment on CP325, with CP329, in the experiment with CP335, in the experiment on DFO2036, in the experiment on DIV14 and in the experiment on DIV17 was “inactive” throughout. The Potency result in the experiment with DIV30, in the experiment on Dd2, with ECU, in the experiment with FAB9, in the experiment on HB3 and with ICS was “inactive” in each case. Besides, the Potency result with JCK is “inactive”.
